For assay [1], the target named is Serine/threonine-protein kinase pim-2 (Homo sapiens) (UniProt Q9P1W9). The settings on record: at 1 µM.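 Note: each value is a mean of the inhibition measurements against the kinase.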
Assay [2] concerns the target Serine/threonine-protein kinase pim-3 (Homo sapiens) (UniProt Q86V86). The settings on record: at 0.1 µM.
Assay [3] has the same target. The settings on record: at 1 µM.
Assay [4] addresses T1, MAP kinase-activated protein kinase 5 (Homo sapiens) (UniProt Q8IW41).
T1 sequence (whole entry): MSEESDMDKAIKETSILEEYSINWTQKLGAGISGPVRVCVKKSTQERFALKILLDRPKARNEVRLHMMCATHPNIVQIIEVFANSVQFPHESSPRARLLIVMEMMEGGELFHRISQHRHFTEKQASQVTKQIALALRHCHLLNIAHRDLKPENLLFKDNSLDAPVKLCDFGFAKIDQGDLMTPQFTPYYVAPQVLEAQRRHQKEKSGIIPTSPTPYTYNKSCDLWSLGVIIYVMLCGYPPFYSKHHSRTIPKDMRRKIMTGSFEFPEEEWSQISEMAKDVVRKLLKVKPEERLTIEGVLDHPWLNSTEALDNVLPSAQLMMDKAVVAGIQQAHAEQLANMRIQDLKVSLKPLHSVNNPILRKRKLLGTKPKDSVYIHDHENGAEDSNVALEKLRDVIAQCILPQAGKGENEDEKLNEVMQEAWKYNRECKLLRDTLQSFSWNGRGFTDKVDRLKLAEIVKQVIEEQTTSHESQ
To be noted: at 0.1 µM.

Assay [5] addresses T1, MAP kinase-activated protein kinase 5 (Homo sapiens). To be noted: at 1 µM.
The target in assay [6] is Serine/threonine-protein kinase SIK1 (Homo sapiens) (UniProt P57059). The settings on record: at 0.1 µM.
For assay [7] the target is unchanged. The settings on record: at 1 µM.
In assay [8] the target is Serine/threonine-protein kinase SIK2 (Homo sapiens) (UniProt Q9H0K1). To be noted: at 0.1 µM.
Assay [9] has the same target. The settings on record: at 1 µM.
Assay [10] addresses T2, Serine/threonine-protein kinase TBK1 (Homo sapiens) (UniProt Q9UHD2).
T2 sequence (whole entry): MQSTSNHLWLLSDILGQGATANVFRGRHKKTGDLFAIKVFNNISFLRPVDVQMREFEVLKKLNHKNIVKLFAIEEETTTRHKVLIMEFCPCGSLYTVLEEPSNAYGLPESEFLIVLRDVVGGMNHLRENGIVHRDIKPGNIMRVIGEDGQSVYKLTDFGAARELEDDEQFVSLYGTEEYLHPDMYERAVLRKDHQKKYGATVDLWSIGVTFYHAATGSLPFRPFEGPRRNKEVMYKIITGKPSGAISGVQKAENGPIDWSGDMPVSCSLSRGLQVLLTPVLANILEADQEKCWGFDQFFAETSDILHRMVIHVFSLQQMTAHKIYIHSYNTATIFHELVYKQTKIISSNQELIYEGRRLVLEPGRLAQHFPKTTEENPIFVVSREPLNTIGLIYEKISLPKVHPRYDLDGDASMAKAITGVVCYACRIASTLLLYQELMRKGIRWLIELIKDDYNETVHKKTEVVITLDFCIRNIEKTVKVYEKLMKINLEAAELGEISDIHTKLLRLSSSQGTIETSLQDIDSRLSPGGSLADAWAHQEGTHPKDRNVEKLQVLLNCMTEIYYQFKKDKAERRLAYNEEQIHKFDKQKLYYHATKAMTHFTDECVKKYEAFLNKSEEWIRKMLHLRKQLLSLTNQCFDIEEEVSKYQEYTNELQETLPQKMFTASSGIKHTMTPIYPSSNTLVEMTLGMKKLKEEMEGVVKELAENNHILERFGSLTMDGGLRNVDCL
The settings on record: at 0.1 µM.

The target of assay [11] is T2, Serine/threonine-protein kinase TBK1 (Homo sapiens). To be noted: at 1 µM.
Assay [12] has as its target T3, Testis-specific serine/threonine-protein kinase 1 (Homo sapiens) (UniProt Q9BXA7).
T3 sequence (whole entry): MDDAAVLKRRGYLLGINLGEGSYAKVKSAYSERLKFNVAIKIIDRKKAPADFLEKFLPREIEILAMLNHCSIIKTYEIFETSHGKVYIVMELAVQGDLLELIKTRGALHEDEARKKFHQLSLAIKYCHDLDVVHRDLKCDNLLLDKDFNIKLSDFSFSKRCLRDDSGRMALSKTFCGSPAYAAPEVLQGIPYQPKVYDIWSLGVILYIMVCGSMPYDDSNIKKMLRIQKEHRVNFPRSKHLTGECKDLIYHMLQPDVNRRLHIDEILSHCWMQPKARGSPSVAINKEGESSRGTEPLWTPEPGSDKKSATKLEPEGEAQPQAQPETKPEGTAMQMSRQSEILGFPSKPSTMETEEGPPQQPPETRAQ
The settings on record: at 0.1 µM.

For assay [13], the target named is T3, Testis-specific serine/threonine-protein kinase 1 (Homo sapiens). To be noted: at 1 µM.
Assay [14] addresses T4, Testis-specific serine/threonine-protein kinase 2 (Homo sapiens) (UniProt Q96PF2).
T4 sequence (whole entry): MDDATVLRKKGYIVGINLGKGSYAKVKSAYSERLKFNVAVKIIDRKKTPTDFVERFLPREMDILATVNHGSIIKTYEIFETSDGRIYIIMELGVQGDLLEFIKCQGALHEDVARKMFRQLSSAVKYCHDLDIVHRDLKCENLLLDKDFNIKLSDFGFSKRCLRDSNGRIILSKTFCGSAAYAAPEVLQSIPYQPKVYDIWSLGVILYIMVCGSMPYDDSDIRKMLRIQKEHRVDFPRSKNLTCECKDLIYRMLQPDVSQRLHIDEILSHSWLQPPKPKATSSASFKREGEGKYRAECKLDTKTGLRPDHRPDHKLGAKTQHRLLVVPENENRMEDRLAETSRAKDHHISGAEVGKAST
The settings on record: at 0.1 µM.

The target in assay [15] is T4, Testis-specific serine/threonine-protein kinase 2 (Homo sapiens). To be noted: at 1 µM.
In assay [16] the target is Casein kinase I isoform alpha (Homo sapiens) (UniProt P48729). To be noted: at 0.1 µM.
Assay [17] shares this target. To be noted: at 1 µM.
Assay [18] deals with Casein kinase I isoform gamma-1 (Homo sapiens) (UniProt Q9HCP0). To be noted: at 0.1 µM.
The target is the same in assay [19]. The settings on record: at 1 µM.
Assay [20] concerns the target Casein kinase I isoform gamma-2 (Homo sapiens) (UniProt P78368). The settings on record: at 0.1 µM.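 Note: values are mean inhibition figures reported as part of the GSK PKIS dataset.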

Experimental findings from ChEMBL document CHEMBL1961873, “Compounds: GSK PKIS; Assays: Nanosyn kinase panel” (2012) are described below.

Molecules are shown by their SMILES.

Casein kinase I isoform gamma-2 (Homo sapiens), sequence (P78368 whole entry, looked up, canonical isoform): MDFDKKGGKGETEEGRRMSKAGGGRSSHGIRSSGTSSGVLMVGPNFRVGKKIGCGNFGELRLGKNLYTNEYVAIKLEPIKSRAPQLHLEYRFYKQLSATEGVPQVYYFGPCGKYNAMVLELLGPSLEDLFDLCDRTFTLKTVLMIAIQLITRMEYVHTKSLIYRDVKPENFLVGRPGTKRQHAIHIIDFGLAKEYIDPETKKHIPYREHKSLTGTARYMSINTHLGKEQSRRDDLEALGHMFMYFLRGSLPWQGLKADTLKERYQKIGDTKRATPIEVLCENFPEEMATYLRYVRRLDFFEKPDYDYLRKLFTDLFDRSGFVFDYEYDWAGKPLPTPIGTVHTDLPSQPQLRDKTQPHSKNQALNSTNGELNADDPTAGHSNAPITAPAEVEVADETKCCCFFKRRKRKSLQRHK
Casein kinase I isoform gamma-1 (Homo sapiens), sequence (Q9HCP0 whole entry, looked up, canonical isoform): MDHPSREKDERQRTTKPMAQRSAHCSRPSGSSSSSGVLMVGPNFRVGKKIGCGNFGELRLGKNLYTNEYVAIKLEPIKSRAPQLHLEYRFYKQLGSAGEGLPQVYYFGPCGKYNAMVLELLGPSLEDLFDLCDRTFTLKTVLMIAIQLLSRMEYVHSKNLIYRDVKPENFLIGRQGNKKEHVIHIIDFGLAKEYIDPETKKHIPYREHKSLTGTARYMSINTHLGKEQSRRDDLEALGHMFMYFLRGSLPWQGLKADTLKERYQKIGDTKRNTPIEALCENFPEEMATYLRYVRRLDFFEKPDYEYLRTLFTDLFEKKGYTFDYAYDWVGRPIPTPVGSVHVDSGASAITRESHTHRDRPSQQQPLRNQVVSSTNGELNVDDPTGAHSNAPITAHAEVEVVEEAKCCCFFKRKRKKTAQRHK
Serine/threonine-protein kinase SIK1 (Homo sapiens), sequence (P57059 whole entry): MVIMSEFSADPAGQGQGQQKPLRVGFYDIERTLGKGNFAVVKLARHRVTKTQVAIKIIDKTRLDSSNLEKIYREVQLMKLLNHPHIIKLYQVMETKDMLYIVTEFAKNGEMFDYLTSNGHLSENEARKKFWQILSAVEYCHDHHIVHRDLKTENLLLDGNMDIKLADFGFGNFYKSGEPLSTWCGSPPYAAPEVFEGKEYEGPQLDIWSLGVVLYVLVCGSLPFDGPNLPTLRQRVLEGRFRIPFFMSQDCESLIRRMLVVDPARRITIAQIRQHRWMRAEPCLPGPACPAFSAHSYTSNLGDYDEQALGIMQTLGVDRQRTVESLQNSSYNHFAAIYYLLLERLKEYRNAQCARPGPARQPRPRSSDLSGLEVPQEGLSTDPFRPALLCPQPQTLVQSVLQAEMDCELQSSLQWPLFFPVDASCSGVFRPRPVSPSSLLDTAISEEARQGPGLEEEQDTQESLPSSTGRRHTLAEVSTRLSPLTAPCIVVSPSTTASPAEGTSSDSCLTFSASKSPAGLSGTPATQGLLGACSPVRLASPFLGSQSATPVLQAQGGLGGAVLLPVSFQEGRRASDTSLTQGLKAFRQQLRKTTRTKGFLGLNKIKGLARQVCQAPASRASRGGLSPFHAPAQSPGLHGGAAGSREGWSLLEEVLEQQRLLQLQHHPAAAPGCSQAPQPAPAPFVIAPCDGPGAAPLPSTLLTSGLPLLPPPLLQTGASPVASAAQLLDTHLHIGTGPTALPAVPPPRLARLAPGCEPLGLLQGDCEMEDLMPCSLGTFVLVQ
Serine/threonine-protein kinase SIK2 (Homo sapiens), sequence (Q9H0K1 whole entry, looked up): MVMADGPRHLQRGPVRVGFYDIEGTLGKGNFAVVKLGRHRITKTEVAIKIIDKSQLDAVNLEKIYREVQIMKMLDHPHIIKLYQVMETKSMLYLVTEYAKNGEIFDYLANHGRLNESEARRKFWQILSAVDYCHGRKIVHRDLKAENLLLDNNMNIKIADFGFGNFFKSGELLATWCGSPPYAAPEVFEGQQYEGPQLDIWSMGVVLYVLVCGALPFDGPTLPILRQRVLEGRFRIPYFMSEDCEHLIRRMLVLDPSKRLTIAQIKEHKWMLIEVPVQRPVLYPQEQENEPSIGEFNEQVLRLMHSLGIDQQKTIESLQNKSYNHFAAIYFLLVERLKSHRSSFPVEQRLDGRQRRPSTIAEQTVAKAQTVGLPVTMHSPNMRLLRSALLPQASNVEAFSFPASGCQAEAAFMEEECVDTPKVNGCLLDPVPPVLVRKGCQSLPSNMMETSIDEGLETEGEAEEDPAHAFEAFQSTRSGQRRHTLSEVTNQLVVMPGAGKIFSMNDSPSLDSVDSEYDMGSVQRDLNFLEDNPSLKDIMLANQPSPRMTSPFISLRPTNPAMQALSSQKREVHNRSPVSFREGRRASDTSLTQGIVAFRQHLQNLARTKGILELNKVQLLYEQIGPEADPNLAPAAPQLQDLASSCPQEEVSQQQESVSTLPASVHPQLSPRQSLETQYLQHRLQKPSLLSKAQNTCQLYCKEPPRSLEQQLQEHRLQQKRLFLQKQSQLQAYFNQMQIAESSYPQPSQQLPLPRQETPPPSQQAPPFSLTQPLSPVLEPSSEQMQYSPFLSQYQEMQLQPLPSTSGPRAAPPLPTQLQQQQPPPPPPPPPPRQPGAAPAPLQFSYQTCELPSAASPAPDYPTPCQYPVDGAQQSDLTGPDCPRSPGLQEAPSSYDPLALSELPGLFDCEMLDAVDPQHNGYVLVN
Serine/threonine-protein kinase pim-2 (Homo sapiens), sequence (Q9P1W9 whole entry, looked up): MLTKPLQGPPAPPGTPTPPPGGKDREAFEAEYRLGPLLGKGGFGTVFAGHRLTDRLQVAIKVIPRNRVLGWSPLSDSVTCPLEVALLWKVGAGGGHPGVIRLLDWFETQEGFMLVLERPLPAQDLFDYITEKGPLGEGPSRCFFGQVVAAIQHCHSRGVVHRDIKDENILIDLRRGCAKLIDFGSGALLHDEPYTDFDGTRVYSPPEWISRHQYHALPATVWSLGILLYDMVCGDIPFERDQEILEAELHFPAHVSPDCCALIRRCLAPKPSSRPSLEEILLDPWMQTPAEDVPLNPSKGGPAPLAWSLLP
Casein kinase I isoform alpha (Homo sapiens), sequence (P48729 2-337 limits assumed): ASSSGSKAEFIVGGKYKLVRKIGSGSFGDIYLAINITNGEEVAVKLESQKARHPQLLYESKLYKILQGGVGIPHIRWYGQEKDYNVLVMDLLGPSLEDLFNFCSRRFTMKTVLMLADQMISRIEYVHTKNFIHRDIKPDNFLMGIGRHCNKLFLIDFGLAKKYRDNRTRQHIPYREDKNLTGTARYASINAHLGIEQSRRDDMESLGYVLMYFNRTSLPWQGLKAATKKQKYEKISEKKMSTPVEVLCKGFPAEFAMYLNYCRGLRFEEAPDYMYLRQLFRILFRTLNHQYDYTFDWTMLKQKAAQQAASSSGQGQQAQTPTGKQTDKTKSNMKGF

As to `CN(c1ccc(NC(=O)Nc2ccc(OC(F)(F)F)cc2)cc1)c1ccnc(Nc2cccc(S(N)(=O)=O)c2)n1`, the inhibition in assay [1] is 0.39%; in [2], 0.72%; in assay [3], -1.83%; in assay [4] it was 0.88%; in assay [5], -0.8%; in [6], 3.04%. Further, the inhibition in assay [7] is 7.29%; in assay [8], 0.98%; in assay [9] it was -0.49%; in assay [10], 0.04%; in assay [11], 9.01%; in [12], 1.37%. For the same molecule, the inhibition is 2.44% in assay [13]; 1.3% in assay [14]; 1.3% in [15]; 2.69% in [16]; -0.75% in assay [17]; 2.75% in [18]. Further, the inhibition in [19] came out at 3.06%; in assay [20], 2.32%.
Regarding `CN(C)C(=O)O[C@H]1CN[C@H](C#Cc2cc3ncnc(Nc4ccc(OCc5cccc(F)c5)c(Cl)c4)c3s2)C1`, the inhibition in assay [1] is 0.45%; in [2], -0.1%; in [3], -1.11%; in assay [4], 0.7%; in assay [5] it was -0.94%; in [6], 4.32%. The inhibition in assay [7] was 5.89%; in assay [8], 11.5%; in assay [9], 12.2%; in assay [10] it was -0.37%; in assay [11], 4.42%; in [12] it was 1.61%. For the same molecule, the inhibition in assay [13] is 0.19%; in assay [14] it was 0.42%; in assay [15], -1.25%; in [16] it was -3.89%; in assay [17], 2.94%; in [18], 1.92%. For the same molecule, the values for the inhibition in assay [19] and in [20] were 2.06% and 2.17%, respectively.
Regarding `N#Cc1cccc(Nc2nccc(-c3cnn4ncccc34)n2)c1`, the inhibition worked out at 7.85% in assay [1]; 4.41% in [2]; 34% in assay [3]; 1.48% in assay [4]; 4.15% in assay [5]; 8.01% in [6]. Moreover, the inhibition in assay [7] came out at 15.1%; in assay [8], 4.44%; in [9] it was 11.9%; in assay [10] it was 1.58%; in [11], 22.1%; in [12], 6.69%. Moreover, the inhibition in [13] amounted to 10.6%; in assay [14] it was 2.43%; in assay [15] it was 2.95%; in assay [16], 28.9%; in [17], 69.8%; in [18], 5.75%. The inhibition in assay [19] was found to be 28.2%; in [20] it was 6.38%.
`NS(=O)(=O)c1ccc(NC=C2C(=O)Nc3ccc4ncsc4c32)cc1`: the inhibition in assay [1] came out at 5.46%; in assay [2], 2.4%; in assay [3] it was 13.1%; in [4], 2.33%; in [5], 13.9%; in assay [6] it was 5.99%. Also, the inhibition stood at 34.1% in assay [7]; 9.07% in [8]; 40.7% in assay [9]; 13.4% in assay [10]; 65.6% in [11]; 8.91% in [12]. In addition, the inhibition in assay [13] came out at 33.5%; in [14] it was 2.62%; in [15], 3.73%; in assay [16], 4.2%; in assay [17], 22.3%; in assay [18] it was 5.22%. Besides, the values for the inhibition in assay [19] and in assay [20] were 18.2% and 3.58%, respectively.
As for `C[C@@H](Oc1cc(-n2cnc3ccc(OCC4CCN(C)CC4)cc32)sc1C(N)=O)c1ccccc1C(F)(F)F`, the inhibition in assay [1] was 1.56%; in assay [2], 8.51%; in assay [3], 47.6%; in assay [4] it was -0.8%; in assay [5] it was -1.08%; in assay [6], 13.5%. The inhibition in [7] is 65.6%; in assay [8] it was 6.88%; in [9], 30.3%; in assay [10], -2.73%; in [11], -1.33%; in assay [12] it was 1.47%. Also, the inhibition is 22.4% in assay [13]; -1.17% in assay [14]; -0.35% in [15]; -4.16% in assay [16]; -1.43% in assay [17]; -1.72% in [18]. The figures for the inhibition in assay [19] and in assay [20] were -1.25% and -1.74%, respectively.
In the case of `CCOc1nccc2c1nc(-c1nonc1N)n2CC`, the inhibition in [1] is 1.49%; in [2], 3.33%; in assay [3], 5.37%; in [4] it was 2.15%; in assay [5] it was 3.99%; in [6] it was 4.04%. Moreover, the inhibition is 5.99% in [7]; 4.45% in assay [8]; 9.31% in assay [9]; 1.76% in [10]; 6.01% in assay [11]; 3.94% in assay [12]. In addition, the inhibition came to 4.63% in [13]; 2.77% in assay [14]; 4.45% in assay [15]; 3.85% in [16]; 2.28% in assay [17]; 2.65% in assay [18]. Further, the inhibition came out at 1.76% in assay [19] and 1.95% in [20].
As to `O=C1Nc2ccc(-c3cccnc3)cc2C1=Cc1cc(Br)c(O)c(Br)c1`, the inhibition in [1] turned out to be 46.5%; in assay [2], 8.54%; in assay [3] it was 49%; in assay [4] it was 0.52%; in assay [5] it was 0.45%; in assay [6], 6.08%. Moreover, the inhibition is 4.86% in assay [7]; -1.13% in assay [8]; -0.16% in assay [9]; 3.66% in [10]; 7.51% in assay [11]; 2.68% in assay [12]. The inhibition was 1.29% in assay [13]; 0.55% in assay [14]; -0.14% in assay [15]; 6.06% in assay [16]; 3.87% in assay [17]; 4.05% in assay [18]. The inhibition in assay [19] worked out at 4.74%; in [20] it was 2.62%.

For orientation: inhibition means the change of the read-out against control, counted positive when it falls.
